# Reference: PubChem BioAssay (Tox21)
# Results filed as inconclusive are left out. Values without a mark were called inactive. Activity calls are given as the source filed them. Calls come from the whole dose curve.
# Experiment: qHTS assay to identify small molecule agonists of the AP-1 signaling pathway - cell viability counter screen (AID 1159525); note: nearly all actives have a fitted effect of over 55% in size
# Conditions: ME-180 (cervical carcinoma) AP-1-bla cells viability, ATP luminescence, 5 h; series mostly up to 76.8 µM; viability change, negative = cytotoxic: at the top concentration
# Text: National Center for Advancing Translational Sciences [NCATS]
# NIH Chemical Genomics Center [NCGC]
# U.S. Environmental Protection Agency [EPA]
# National Institutes of Environmental Health Sciences [NIEHS]
# National Toxicology Program [NTP]
# U.S. Food and Drug Administration [FDA]
# Activator protein-1 (AP-1), a transcription factor, plays an important role in tumor genesis by regulating genes involved in cell proliferation, differentiation, apoptosis, and angiogenesis. AP-1 activity is induced by a complex network of signaling pathways that involves extracellular signals, such as growth factors. The AP-1 protein complex formed from c-Fos and c-Jun binding to the AP-1 response element results in transcriptional activation of genes containing such elements within their promoter.
# Low molecular weight molecules have been discovered and developed to modulate various components of these signaling pathways, for example, MAP kinase inhibitors. However, many points of pathway modulation remain untested due to the lack of chemical probes making this signaling locus of general interest.
# Using a beta-lactamase reporter-gene under control of the AP-1 response element, a cell-based assay [CellSensor(TM) AP-1-bla ME-180 developed by Invitrogen Corp.] was used to measure EGF-induced signaling. The Tox21 10K library compounds were measured for their ability to positively modulate the action of EC50 EGF on reporter gene activity. Compounds were screened in a 15-pt titration series in 1536-well format. The cytotoxicity of the Tox21 compound library against this cell line was tested in parallel by measuring the intra cellular ATP content in the same wells.
# Tox21 Assay Protocol Summary:
# 2500 cells/5uL in Opti-MEM medium containing 0.5% dialyzed FBS, 0.1 mM NEAA, 1 mM sodium pyruvate and 10 mM HEPES was dispensed into 1536-well black wall/clear bottom plates using a Multidrop dispenser and cells were cultured at 37 degrees Celsius overnight. Next day 23 nL of compounds dissolved in DMSO, positive controls or DMSO were delivered to each well using a pin tool. The plates were incubated at 37 degrees Celsius for 5 hours. 1 uL of LiveBLAzerTM B/G FRET substrate (Solution A+B+C+D) was added to each well using a Flying Reagent Dispenser. After incubated at room temperature for 2.5 hours the plates were measured on an EnVision plate reader at Excitation 405nm, Emission1=460nm and Emission 2=530nm. The %Activity was determined from the ratio of 460nm/530nm.
# After the plates were read for Beta-Lactamase assay on Envision; 3 ul Cell Titer Glo (Promega) was added to measure the cytotoxicity and the plates were then incubated at RT in dark for 30 min. The luminescence was read on ViewLux (Perkin Elmer, Shelton, CT) using 6 sec exposure. ViewLux data was expressed as relative luminescence units.
# For primary data analysis, raw plate reads for each titration point were first normalized relative to […] EGF control (100%) and DMSO only wells (basal, 0%).
# For primary data analysis for viability assay, raw plate reads for each titration point were first normalized Tetra n-octyl ammonium bromide control (-100%) and DMSO (control, 100%).
SMILES,Potency,"viability change, negative = cytotoxic"
O=C(CCl)c1ccc(Cl)cc1Cl,inactive,–
C=CC(=O)OC,–,-0.74%
CS/C(C)=N/OC(=O)N(C)SN(C)C(=O)O/N=C(\C)SC,–,-9.98%
COC(=O)c1cncn1C(C)c1ccccc1 (stereo not given),–,5.91% [at 35.3 µM]
Clc1cccc2ccccc12,–,7.52%
CC1(C)[C@H](C=C(Cl)Cl)[C@@H]1C(=O)O[C@@H](C#N)c1cccc(Oc2ccccc2)c1,–,-25.9%
CCCC(=O)Cl,–,0.574%
NC(=O)C(Cl)(Cl)Cl,–,-2.66%
CCOC(=O)C(Cl)C(C)=O (stereo not given),–,0.283%
CC(=O)CCC(C)=O,–,-6.47%
COC(=O)C(C)N(C(=O)Cc1ccccc1)c1c(C)cccc1C (stereo not given),–,0.55%
ClC=C(Cl)Cl,–,6.58%
C=C(C#N)CCC#N,–,4.32%
CC(=O)C(C)(C)C,–,1.22%
CCCCN=C=O,–,-15.2%
Nc1ccc([N+](=O)[O-])cc1[N+](=O)[O-],–,4.69%
C=CC(=O)OCCCCO,–,13.3%
O=S1(=O)OC(c2cc(Br)c(O)c(Br)c2)(c2cc(Br)c(O)c(Br)c2)c2ccccc21,–,-17.4%
Cc1ccc(N)cc1C,–,2.17%
O=C1CN=C(c2ccccc2)c2cc(Cl)ccc2N1CC1CC1,–,-0.558%

SMILES,Potency,"viability change, negative = cytotoxic"
O=C(O)CC(Cl)C(=O)O (stereo not given),–,-6.51%
CCOC(=O)[C@]1(c2ccccc2)Oc2ccccc2[C@@H]1N,–,-10.1%
C=CC(=O)NCNC(=O)C=C,–,0.831%
O=C(NC(=O)c1c(F)cccc1F)Nc1ccc(OC(F)(F)C(F)OC(F)(F)F)c(Cl)c1 (stereo not given),–,-2.06% [at 35.3 µM]
[CH3][Sn]([CH3])([Cl])[Cl],–,11.4%
CCCCc1c(C)nc(NCC)nc1OS(=O)(=O)N(C)C,–,-0.994%
OCCCBr,–,1.08%
CCCCCCCCCC(=O)O[C@H]1CC[C@H]2[C@@H]3CCC4=CC(=O)CC[C@@H]4[C@H]3CC[C@]12C,–,-7.83% [at 35.3 µM]
CN1C(=O)C(O)N=C(c2ccccc2)c2cc(Cl)ccc21 (stereo not given),–,-6.18%
ClP(Cl)(Cl)(Cl)Cl,–,1.71%
CN(N=O)c1ccc([N+](=O)[O-])cc1,–,1.05%
O=C=Nc1ccc(Cl)cc1,–,2.93%
CC(C)(Cl)[N+](=O)[O-],–,4.21%
O=C(O)c1ccccc1C(=O)Nc1cccc2ccccc12,–,-1.17%
CC/C(=N\OC/C=C/Cl)C1=C(O)CC(C2CCOCC2)CC1=O (stereo not given),–,-2.77%
O=C(Nc1ccccc1)Nc1cnns1,–,0.63%
CC(=O)[C@H]1CC[C@H]2[C@@H]3CC[C@H]4C[C@](C)(O)CC[C@]4(C)[C@H]3CC[C@]12C,–,-5.82% [at 35.3 µM]
O=C(NCc1cccnc1)Nc1ccc([N+](=O)[O-])cc1,–,3.24%
CCOP(=S)(OCC)Oc1nc(Cl)c(Cl)cc1Cl,–,6.67%
O=C(O)C1(c2ccc3c(c2)OC[C@H](Cc2ccc(-c4ccccc4)cc2)[C@H]3O)CCCC1,–,-12%
